# Bioassay records deposited in PubChem by Broad Institute.
# MITF inhib: MITF inhibition; TRPM1 promoter luciferase, luminescence, 24 h; 37,000 tested, 0.28% active; inhibition, % (no concentration beside the values); in the data active = inhibition above about 85%; inconclusive = no clear call, values can overlap the other calls; inactive = below about 68%;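 note: human melanocyte line stably carrying TRPM1 promoter luciferase reporter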
# NOMO-1 viab: STK33 inhibitor candidate reducing NOMO-1 cell viability; NOMO-1 AML viability, CellTiter-Glo luminescence, 72 h; inhibition, % (test concentration not listed); 37,000 tested, 7.5% active; in the data active = inhibition above about 80%; inconclusive = no clear call, values can overlap the other calls
# STK33 inh: blocks human STK33 kinase activity; Q9BYT3; ADP-Glo luminescence, MBP substrate; inhibition, % at 12.5 µM; 27,000 tested, 0.44% active; AID 2322; in the data active = inhibition above about 20%; inconclusive = no clear call, values can overlap the other calls
# Target sequence (Q9BYT3 whole entry, looked up): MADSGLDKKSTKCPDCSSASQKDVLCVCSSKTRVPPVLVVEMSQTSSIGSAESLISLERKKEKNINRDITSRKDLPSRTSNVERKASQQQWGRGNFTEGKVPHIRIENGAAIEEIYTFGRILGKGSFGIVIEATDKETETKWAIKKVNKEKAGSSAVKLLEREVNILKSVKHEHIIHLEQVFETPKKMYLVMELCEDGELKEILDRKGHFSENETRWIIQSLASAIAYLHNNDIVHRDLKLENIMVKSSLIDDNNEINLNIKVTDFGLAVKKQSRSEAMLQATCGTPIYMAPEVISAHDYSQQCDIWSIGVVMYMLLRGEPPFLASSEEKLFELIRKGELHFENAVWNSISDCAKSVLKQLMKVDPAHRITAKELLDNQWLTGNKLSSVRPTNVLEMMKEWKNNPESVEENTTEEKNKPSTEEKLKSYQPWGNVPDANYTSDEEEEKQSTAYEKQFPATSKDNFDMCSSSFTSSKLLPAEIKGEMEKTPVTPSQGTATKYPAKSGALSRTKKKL
# p53 PUMA act: re-activators of the mutant p53 pathway; 28,000 tested, 1.5% active; SW480 PUMA-promoter luciferase, p53 mutant reactivation; activation, % at 9.98 µM; AID 624151; in the data active = activation above about 52%; inconclusive = no clear call, values can overlap the other calls
# Numbers stand for hits; – = inactive; ? = inconclusive; · = not tested or not shown. This excerpt belongs to a sample that is enriched for hits.
SMILES,MITF inhib,NOMO-1 viab,STK33 inh,p53 PUMA act
COc1ccc(CN(C)C[C@@H]2Oc3c(NC(=O)C4CCCCC4)cccc3C(=O)N([C@@H](C)CO)C[C@H]2C)cc1,–,98,·,·
COC(=O)c1ccc(NC(=O)CN(C)S(=O)(=O)c2ccccc2)cc1,–,–,–,–
CC(C(=O)Nc1cccnc1)N(c1ccc(Oc2ccccc2)cc1)S(C)(=O)=O (configuration not stated),–,–,–,–
C[C@H](CO)N1C[C@H](C)[C@H](CN(C)Cc2ccccc2)Oc2ccc(NC(=O)Nc3ccccc3)cc2CC1=O,–,–,·,·
CCOC(=O)c1c(NC(=O)C2CC(c3cccc(Br)c3)=NO2)sc(C)c1C (configuration not stated),–,–,–,–
C[C@@H]1CN([C@H](C)CO)C(=O)Cc2cc(NC(=O)Nc3ccc(F)cc3)ccc2O[C@@H]1CN(C)Cc1ccc(Cl)c(Cl)c1,–,114,–,·
COc1ccc(C2C3=C(CC(C)(C)CC3=O)Nc3ccccc3N2C(C)=O)cc1COc1ccc(F)cc1 (configuration not stated),–,–,–,–
C[C@H]1CN([C@@H](C)CO)C(=O)Cc2cc(NC(=O)Nc3ccc(C(F)(F)F)cc3)ccc2O[C@H]1CN(C)S(=O)(=O)c1cccs1,–,128,–,·
C[C@H](CO)N1C[C@H](C)[C@@H](CN(C)CC2CC2)Oc2ccc(NS(=O)(=O)c3ccc(Cl)cc3)cc2CC1=O,·,·,·,–
COc1ccc(NC(=O)Cn2cnc3sc(-c4ccccc4)cc3c2=O)cc1,–,–,–,–
C[C@H](CO)N1C[C@H](C)[C@@H](CN(C)CC2CCCCC2)Oc2ccc(NS(=O)(=O)c3ccc(Cl)cc3)cc2CC1=O,·,·,·,–
COc1cc(OC)c(C2=NOC(C(=O)NCc3ccco3)C2)cc1Cl (configuration not stated),–,129,–,–
Clc1ccc(Sc2ccc(-c3ccccn3)s2)cc1,–,–,–,·
O=C1Cc2c([nH]c3ccc([N+](=O)[O-])cc23)-c2ccccc2N1,–,99,23,·
COc1ccc(-c2cc(=O)[nH]c(SCC(=O)Nc3ccc(Oc4ccccc4)cc3)n2)cc1,–,–,–,–
C[C@H](CO)N1C[C@H](C)[C@H](CN(C)Cc2ccc(C(=O)Nc3ccccc3N)cc2)Oc2ccc(NS(=O)(=O)c3ccc(Cl)cc3)cc2CC1=O,–,141,·,·
C[C@@H]1CN([C@@H](C)CO)C(=O)c2cccc(NC(=O)C3CCCCC3)c2O[C@H]1CN(C)Cc1ccc(-c2ccccc2)cc1,–,81,·,·
COC(=O)c1cc(NC(=O)COc2ccc(I)cc2)cc(C(=O)OC)c1,–,–,–,–
C[C@@H]1CN([C@@H](C)CO)C(=O)c2cccc(NC(=O)c3ccncc3)c2O[C@@H]1CN(C)Cc1ccc(C(=O)Nc2ccccc2N)cc1,–,128,·,·
CCn1c(SCC(=O)Nc2ccc(Cl)c(Cl)c2)nnc1-c1cc2cccc(OC)c2o1,–,100,–,–
C[C@H](CO)N1C[C@H](C)[C@H](CN(C)S(=O)(=O)c2ccc(F)cc2)Oc2c(NC(=O)CCCCCC(=O)Nc3ccccc3N)cccc2C1=O,–,95,·,·
C[C@H](CO)N1C[C@H](C)[C@H](CN(C)Cc2ccc(Oc3ccccc3)cc2)Oc2c(NC(=O)C3CCCCC3)cccc2C1=O,–,109,·,·
Cc1cc2ncn(CC(O)COc3ccc(C(C)C)cc3)c2cc1C (configuration not stated),–,?,–,–
CC(C)c1nc(/N=C/N(C)C)nc(=O)n1C,–,–,·,·
C[C@H]1CN([C@@H](C)CO)C(=O)Cc2cc(NC(=O)Nc3cccc4ccccc34)ccc2O[C@@H]1CN(C)CC1CCCCC1,–,136,–,·
SMILES,MITF inhib,NOMO-1 viab,STK33 inh,p53 PUMA act
CCOC(=O)CSc1sc(C(=O)OCC)c2c1S(=O)(=O)N(C)c1ccccc1-2,–,120,·,·
O=C1C2=C(NC(=S)NC2c2ccccc2)c2ccccc21 (configuration not stated),–,114,–,·
CCCC[C@@H](C)/C=C(C)/C=C(\C)C(=O)NC1=C[C@@](O)(/C=C/C=C/C=C/C(=O)NC2C(=O)CCC2=O)[C@@H]2O[C@@H]2C1=O,–,142,–,·
Cc1ccc(S(=O)(=O)Nc2ccc3c(c2)CC(=O)N([C@H](C)CO)C[C@@H](C)[C@@H](CN(C)Cc2ccc(C(=O)Nc4ccccc4N)cc2)O3)cc1,–,107,·,·
COc1ccc(NC(=O)Nc2cccc3c2O[C@@H](CN(C)S(=O)(=O)c2ccc(OC)cc2)[C@H](C)CN([C@H](C)CO)C3=O)cc1,–,–,·,–
O=C(CC1Nc2cccc3cccc(c23)NC1=O)Nc1ccc([N+](=O)[O-])cc1 (configuration not stated),–,124,–,–
C[C@@H]1CN([C@H](C)CO)C(=O)c2cccc(NC(=O)c3ccncc3)c2O[C@H]1CN(C)Cc1ccc(C(=O)Nc2ccccc2N)cc1,–,–,·,·
C=C1C(=O)O[C@@H]2[C@H]3O[C@]3(C)CCC=C(C)CC[C@@H]12,93,141,–,·
Cc1cc(C)c(NC(=O)CSc2nc3ccc(NC(=O)c4ccccc4C)cc3s2)c(C)c1,–,–,–,–
S=C1NC2=C(C(c3ccccc3)N1)N1CCC2CC1 (configuration not stated),·,·,·,–
Cc1noc(C)c1NC(=O)Nc1ccc2c(c1)CC(=O)N([C@@H](C)CO)C[C@H](C)[C@H](CN(C)Cc1ccc(Cl)c(Cl)c1)O2,–,114,–,·
Cc1nn(C(=O)Cn2nc([N+](=O)[O-])cc2C)c(C)c1Cl,–,–,–,–
C[C@@H]1CN([C@H](C)CO)C(=O)Cc2cc(NS(=O)(=O)c3ccc(Cl)cc3)ccc2O[C@@H]1CN(C)CC1CCCCC1,–,114,–,–
Cc1ccc(S(=O)(=O)Nc2ccc3c(c2)C(=O)N([C@@H](C)CO)C[C@@H](C)[C@H](CN(C)Cc2ccc(-c4ccccc4)cc2)O3)cc1,–,123,·,·
C[C@H]1CN([C@@H](C)CO)C(=O)c2cccc(NC(=O)c3ccncc3)c2O[C@H]1CN(C)Cc1ccc(C(=O)Nc2ccccc2N)cc1,–,–,·,·
Cc1c(C)c(C)c(S(=O)(=O)NC(C)(C)C)c(C)c1C,–,–,·,·
Clc1ccc(-c2cnc3n2CCC3)cc1Cl,–,112,·,·
O=C(O)CCSc1nc2ccccc2s1,?,–,–,–
Cc1ccc(S(=O)(=O)Nc2ccc3c(c2)C(=O)N([C@@H](C)CO)C[C@@H](C)[C@@H](CN(C)C(=O)Nc2ccc(C(F)(F)F)cc2)O3)cc1,–,111,–,·
O=C(CSc1ncnc2sc3c(c12)CCC3)Nc1ccc(Cl)cc1,–,–,–,–
Cc1ccc(C(=O)Nc2sc3c(c2C#N)CCCC3)cc1S(=O)(=O)N1CCOCC1,–,–,–,–
COc1ccccc1C(=O)CSc1nnc(-c2ccccc2Cl)n1-c1ccccc1,–,–,–,–
